PubChem BioAssay (NCATS)
Several values for one entry are separate records, joined by “and”; a condition that tells them apart may be missing. Equal values may be shown once. Records with an inconclusive call do not appear. Where a call stands in place of a potency, no number is given. Activity calls are given as the source filed them. The call rests on the fitted dose curve; in most records, active means well fitted curve in the direction sought with a large enough effect; inconclusive means small, poorly fitted or top-dose-only effect, or another doubt; inactive means no such curve, though single readings can be large; an effect the other way counts as inactive or inconclusive.

Assays:
[1] = qHTS of pediatric cancer cell lines to identify multiple opportunities for drug repurposing: Primary screen for TC32 cells (AID 1347089); further: nearly all actives have a fitted effect of over 60% in size
Procedure, shortened: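 A viability screen of TC32 cells was run over 48 h, with primary MIPE doses spanning 0.78 nM–46 µM and NPC doses 0.59 nM–46 µM. ATP luminescence (CellTiter-Glo) served as the read-out.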

[2] = qHTS of pediatric cancer cell lines to identify multiple opportunities for drug repurposing: Primary screen for DAOY cells (AID 1347090); further: series mostly up to about 46 µM; nearly all actives have a fitted effect of over 55% in size
Procedure, shortened: (§1)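 Eight- or eleven-point concentration series, 48 h treatment at 37 degrees C in growth media; readout CellTiter-Glo luminescence. Potency and efficacy were taken from the concentration-response curves.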

[3] = qHTS of pediatric cancer cell lines to identify multiple opportunities for drug repurposing: Primary screen for U-2 OS cells (AID 1347096); further: nearly all actives have a fitted effect of over 50% in size
Procedure, shortened: (§2)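 Cells (500-1,000/well) in growth media were settled 5 h at 37 degrees C, then given compounds for 48 h. Viability was read as CellTiter-Glo luminescence. Primary runs used MIPE at 11 points (0.78 nM-46 µM) and NPC at 8 points (0.59 nM-46 µM); follow-ups used 11 points.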

[4] = qHTS of pediatric cancer cell lines to identify multiple opportunities for drug repurposing: Primary screen for Saos-2 cells (AID 1347097); further: nearly all actives have a fitted effect of over 40% in size; further: potency means the concentration at half of the fitted maximal effect
Procedure, shortened: (§3)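 Plated cells (500-1,000 per well, growth media) were allowed to settle for 5 hours, treated with compound dilutions for 48 hours, then lysed with CellTiter-Glo for 15 min at room temperature before luminescence reading.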

[5] = qHTS of pediatric cancer cell lines to identify multiple opportunities for drug repurposing: Primary screen for SK-N-SH cells (AID 1347098); further: nearly all actives have a fitted effect of over 65% in size; further: potency means the concentration at half of the fitted maximal effect
Procedure, shortened: (§4)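 Cells (500-1,000/well) rested 5 h, then received compounds for 48 h; metabolically active cells were measured by CellTiter-Glo luminescence. Final concentrations spanned up to 46 µM (MIPE, 11-point) or 0.59 nM-46 µM (NPC, 8-point) in primary screens, 11-point in follow-ups.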

[6] = qHTS of pediatric cancer cell lines to identify multiple opportunities for drug repurposing: Primary screen for LAN-5 cells (AID 1347100); further: potency means the concentration at half of the fitted maximal effect
Procedure, shortened: as §2

[7] = qHTS of pediatric cancer cell lines to identify multiple opportunities for drug repurposing: Primary screen for Rh18 cells (AID 1347102); further: nearly all actives have a fitted effect of over 65% in size; further: potency means the concentration at half of the fitted maximal effect
Procedure, shortened: as §2

[8] = qHTS of pediatric cancer cell lines to identify multiple opportunities for drug repurposing: Primary screen for MG 63 (6-TG R) cells (AID 1347105); further: nearly all actives have a fitted effect of over 50% in size
Procedure, shortened: as §3

[9] = qHTS of pediatric cancer cell lines to identify multiple opportunities for drug repurposing: Primary screen for control Hh wild type fibroblast cells (AID 1347106);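 further: series mostly up to about 46 µM; a drop in luminescence marks cytotoxicity and a rise apparent proliferation; nearly all actives have a fitted effect of over 55% in size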
Procedure, shortened: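 Viability after 48 h compound treatment at 37C, 500-1,000 cells/well, read as ATP luminescence with CellTiter-Glo. Primary screens used 11-point (MIPE, 0.78 nM-46 µM) or 8-point (NPC, 0.59 nM-46 µM) final concentrations; follow-up screens used 11-point dilutions.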

[10] = qHTS of pediatric cancer cell lines to identify multiple opportunities for drug repurposing: Primary screen for Rh30 cells (AID 1347107); further: series mostly up to about 46 µM; nearly all actives have a fitted effect of over 75% in size
Procedure, shortened: as §2

[11] = qHTS of pediatric cancer cell lines to identify multiple opportunities for drug repurposing: Primary screen for SJ-GBM2 cells (AID 1347091); further: potency means the concentration at half of the fitted maximal effect
Procedure, shortened: as §1

[12] = qHTS of pediatric cancer cell lines to identify multiple opportunities for drug repurposing: Primary screen for A673 cells (AID 1347092); further: nearly all actives have a fitted effect of over 45% in size; further: potency means the concentration at half of the fitted maximal effect
Procedure, shortened: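 Titration-based qHTS on A673 cells: MIPE compounds spanned 11 points (0.78 nM to 46 µM final), NPC compounds 8 points (0.59 nM to 46 µM final). Viability after 48 h was measured by ATP luminescence.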

[13] = qHTS of pediatric cancer cell lines to identify multiple opportunities for drug repurposing: Primary screen for SK-N-MC cells (AID 1347093); further: potency means the concentration at half of the fitted maximal effect
Procedure, shortened: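 Metabolically active cells were quantified by ATP-dependent luminescence (CellTiter-Glo, 15 min at room temperature) following 48 h treatment. Cells had been plated at 500-1,000 per well and settled for 5 h beforehand.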

[14] = qHTS of pediatric cancer cell lines to identify multiple opportunities for drug repurposing: Primary screen for BT-37 cells (AID 1347094); further: potency means the concentration at half of the fitted maximal effect
Procedure, shortened: as §3

[15] = qHTS of pediatric cancer cell lines to identify multiple opportunities for drug repurposing: Primary screen for NB-EBc1 cells (AID 1347095)
Procedure, shortened: as §3

[16] = qHTS of pediatric cancer cell lines to identify multiple opportunities for drug repurposing: Primary screen for NB1643 cells (AID 1347099); further: nearly all actives have a fitted effect of over 50% in size; further: potency means the concentration at half of the fitted maximal effect
Procedure, shortened: as §3

[17] = qHTS of pediatric cancer cell lines to identify multiple opportunities for drug repurposing: Primary screen for BT-12 cells (AID 1347101); further: nearly all actives have a fitted effect of over 25% in size; further: potency means the concentration at half of the fitted maximal effect
Procedure, shortened: as §4

[18] = qHTS of pediatric cancer cell lines to identify multiple opportunities for drug repurposing: Primary screen for OHS-50 cells (AID 1347103); further: nearly all actives have a fitted effect of over 40% in size; further: potency means the concentration at half of the fitted maximal effect
Procedure, shortened: as §4

[19] = qHTS of pediatric cancer cell lines to identify multiple opportunities for drug repurposing: Primary screen for Rh41 cells (AID 1347108); further: nearly all actives have a fitted effect of over 70% in size; further: potency means the concentration at half of the fitted maximal effect
Procedure, shortened: as §3

[20] = qHTS of pediatric cancer cell lines to identify multiple opportunities for drug repurposing: Primary screen for RD cells (AID 1347104); further: nearly all actives have a fitted effect of over 55% in size; further: potency means the concentration at half of the fitted maximal effect
Procedure, shortened: as §3

| SMILES | Potency [1] | Potency [2] | Potency [3] | Potency [4] | Potency [5] | Potency [6] | Potency [7] | Potency [8] | Potency [9] | outcome [10] | Potency [11] | Potency [12] | Potency [13] | Potency [14] | Potency [15] | Potency [16] | Potency [17] | Potency [18] | Potency [19] | Potency [20] |
| --- | --- | --- | --- | --- | --- | --- | --- | --- | --- | --- | --- | --- | --- | --- | --- | --- | --- | --- | --- | --- |
| Clc1ccccc1C(c1ccccc1)(c1ccccc1)n1ccnc1 | inactive | inactive | inactive | 26.6 µM (active) and 33.2 µM (active) | inactive | inactive | inactive | inactive | inactive | inactive |  |  |  |  |  |  |  |  |  |  |
| Cc1cnc(C(=O)NCCc2ccc(S(=O)(=O)NC(=O)NC3CCCCC3)cc2)cn1 | inactive |  | inactive | inactive | inactive | inactive | inactive | inactive | inactive | inactive | inactive | inactive | inactive | inactive | inactive | inactive | inactive | inactive | inactive |  |
| CC(C(=O)O)c1cccc(C(=O)c2ccccc2)c1 (centres undefined) | inactive | inactive | inactive | inactive | inactive | inactive | inactive | inactive | inactive | inactive | inactive |  |  | inactive | inactive |  | inactive | inactive | inactive |  |
| O=C(CCCN1CCC(O)(c2ccc(Cl)cc2)CC1)c1ccc(F)cc1 | inactive | inactive | inactive | inactive |  |  | inactive | inactive | inactive | inactive |  | inactive | inactive | inactive | inactive | inactive |  | inactive | inactive |  |
| CC(=O)OCC(CCn1cnc2cnc(N)nc21)COC(C)=O | inactive |  | inactive | inactive | inactive | inactive | inactive | inactive | inactive | inactive | inactive | inactive | inactive | inactive | inactive | inactive | inactive | inactive | inactive |  |
| CCC1(C)CC(=O)NC1=O (centres undefined) | inactive |  | inactive | inactive | inactive | inactive | inactive | inactive | inactive | inactive | inactive | inactive | inactive | inactive | inactive | inactive | inactive | inactive | inactive | inactive |
| CN(C)C(=O)C(CCN1CCC(O)(c2ccc(Cl)cc2)CC1)(c1ccccc1)c1ccccc1 |  |  | inactive | inactive | 24.1 µM (active) and 15.4 µM (active) | 18.7 µM (active) | 20.9 µM (active) |  | inactive |  |  | 18.7 µM (active) | 18.7 µM (active) | 24.3 µM (active) | inactive | 26.6 µM (active) | 19.3 µM (active) and 21.9 µM (active) | 21.7 µM (active) and 19.5 µM (active) | 18.7 µM (active) and 16.8 µM (active) |  |
| Nc1nnc(-c2cccc(Cl)c2Cl)c(N)n1 | inactive |  | inactive | inactive | inactive | inactive | inactive | inactive | inactive | inactive | inactive | inactive |  | inactive | inactive | inactive | inactive | inactive | inactive | inactive |
| CC(COc1ccccc1)N(CCCl)Cc1ccccc1 (centres undefined) | inactive |  | inactive |  | inactive | inactive | inactive | inactive | inactive | inactive | inactive |  | inactive |  |  | inactive | 9.68 µM (active) | 24.3 µM (active) | inactive |  |
| CCC1(c2ccccc2)C(=O)NCNC1=O | inactive |  | inactive | inactive |  | inactive | inactive |  | inactive | inactive | inactive |  |  | inactive | inactive |  | inactive | inactive | inactive |  |
| COc1ccc2[nH]cc(CCNC(C)=O)c2c1 | inactive |  | inactive | inactive | inactive | inactive | inactive | inactive | inactive | inactive | inactive | inactive |  | inactive | inactive | inactive | inactive | inactive | inactive |  |
| CN(C)CCC=C1c2ccccc2C=Cc2ccccc21 | inactive |  | inactive | 29.6 µM (active) | 27.3 µM (active) | inactive | inactive | inactive | inactive | inactive |  |  |  | inactive | inactive | inactive |  | 27.6 µM (active) | inactive |  |
| OCCN1CCN(CCCN2c3ccccc3Sc3ccc(C(F)(F)F)cc32)CC1 | inactive |  | inactive |  | 21.5 µM (active) and 19.4 µM (active) |  |  |  | inactive | inactive | 20.9 µM (active) | 18.7 µM (active) | 2.09 µM (active) | 13.7 µM (active) |  |  | 27.3 µM (active) | 24.3 µM (active) and 27.6 µM (active) | inactive | 18.7 µM (active) |
